The source of these data is paper PMC5540273 (PLoS ONE, 2017).
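Further: KINOMEscan kinase panel screen.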

The experiment deals with MAP3K3. The following applies: concentration: 1 μM, replicates: in singlicate; n = 1.
Consider `CC(C)(C)c1ccc2nccc(Nc3cccc(O)c3)c2c1` [GW856795], for which the “%Inh” value was 0%.

As for `COc1cc2c(cc1OCCN1CCNCC1)ncc1c3ccc(C#N)cc3[nH]c21`, the “%Inh” value is 14%. `COc1cc(Nc2nccc(-c3c(-c4cccc(NC(=O)c5c(F)cccc5F)c4)nn4ccccc34)n2)cc(OC)c1OC` [GSK323521]: the “%Inh” value was determined as 20%. The value for `Cc1ccc(S(=O)(=O)Nc2ccc(Nc3nccc(Nc4cccc5[nH]ncc45)n3)cc2)cc1` [GSK581271] was 0%; that for `CCc1ccc(-c2ccc3c(c2)-c2c(cnn2C)S(=O)(=O)N3C)cc1` was 0%.

For `O=C(Nc1cccc(-c2nn3ncccc3c2-c2ccnc(Nc3ccccc3)n2)c1)c1c(F)cccc1F` [GSK198271], the “%Inh” value worked out at 0%. For `Fc1ccc(-c2ncn(C3CCNCC3)c2-c2ccnc(Oc3ccc(-c4ccccc4)cc3)n2)cc1` [SB-245391] the value was 29%; for `CN(c1ccc(NC(=O)Nc2cc(C(F)(F)F)ccc2F)cc1)c1ccnc(Nc2ccc(S(N)(=O)=O)cc2)n1` [GW809893], 15%. For `CC(=O)Nc1nc2cnc(Nc3cc(NC(=O)c4cccc(C5(C#N)CC5)c4Cl)ccc3C)nc2s1`, the “%Inh” value came out at 0%. For `Cl.c1ccc(-c2ccc3c(Nc4ccc5[nH]ncc5c4)ccnc3c2)nc1` [GW440137] the value was 0%; for `COc1cc(Nc2ncc3c(C)nc(-c4cc5ccccc5[nH]4)n3n2)cc(OC)c1OC` [GW869516], 14%; for `COC(=O)Nc1nc2ccc(Oc3ccc(NC(=O)Nc4cc(C(F)(F)F)ccc4F)cc3)cc2n1C.Cl` [GW692089], 0%. For `Nc1n[nH]c2cnc(-c3ccccc3)cc12` [SB-642124] the value was 0%; for `COc1cc(Nc2nccc(N3CCC(NC(=O)Nc4cccc(C(C)=O)c4)C3)n2)cc(OC)c1OC` (stereo not shown) [GSK1379753], 0%; for `O=C(NC1CCN(c2ccnc(Nc3ccc(F)cc3)n2)C1)c1cc2ccccc2s1` (stereo not shown) [GSK1379716], 0%. For `c1ccc(-c2cnc3nccnn23)cc1` [AH20685], the “%Inh” value is reported as 0%. As for `Nc1ncnc2c1nc(-c1ccccc1)n2-c1ccccc1` [SKF-97293], the “%Inh” value was 14%. For `CN(C)Cc1ccc(-c2ccc3c(Nc4ccc(Oc5ccccn5)cc4)ccnc3c2)o1` [GW567148], the “%Inh” value was 0%. Turning to `COc1cc(Nc2nccc(N3CCC(NC(=O)c4cc5ccccc5s4)C3)n2)cc(OC)c1OC` (stereo not shown) [GSK1379760], the “%Inh” value is reported as 11%. With `Cl.Cl.NCC(NCc1ccc(-c2ccnc3[nH]ccc23)s1)c1ccccc1` (stereo not shown) [GSK1321565], the “%Inh” value came out at 29%.

Regarding `Cl.NC(=O)c1cccc(Nc2nccc(Nc3ccc(Oc4c(Cl)cccc4Cl)c(Cl)c3)n2)c1` [GW659009], the “%Inh” value is 3%. Turning to `O=C(Nc1ccccc1F)NC1CCN(c2ccnc(Nc3ccc(F)cc3)n2)CC1` [GSK1379800], the “%Inh” value was found to be 0%. Turning to `Cc1ccc(C(=O)N2CC[C@@H](O)C2)cc1-n1c(C)cc(OCc2ccc(F)cc2F)c(Br)c1=O`, the “%Inh” value is on record as 0%. The value for `CN(C)S(=O)(=O)c1cc(-c2ccc3nccc(-c4cccc(S(N)(=O)=O)c4)c3c2)cnc1N` [GSK1669921] was 0%. The value for `O=c1[nH]cc(-c2ccc(N3CCOCC3)cc2)c2sc(-c3cn[nH]c3)cc12` [GSK2276055] was 0%; that for `CCCCc1nn2ncccc2c1-c1ccnc(Nc2ccc(N3CCN(C)CC3)cc2)n1` [GW684941] was 49%. For `O=C(Nc1cccc(-c2nn3ccccc3c2-c2ccnc(Nc3cccc(F)c3)n2)c1)c1c(F)ccc(F)c1Cl` [GSK357952] the value was 7%; for `c1ccc(-c2n[nH]cc2Nc2ccnc3ccccc23)nc1` [GW694077], 0%. Regarding `COc1cc(Nc2nccc(-c3c(-c4cccc(NC(=O)c5c(F)cccc5F)c4)nn4ncccc34)n2)cc(OC)c1OC` [GSK327238], the “%Inh” value was determined as 92.9%. The value for `COc1cccc(C(=O)Nc2cccc(Oc3ccc4nc(NC(=O)C5CC5)cn4n3)c2)c1` was 24%.

In the case of `COCCOCCOc1cc2ncc3c4ccc(C#N)cc4[nH]c3c2cc1OC`, the “%Inh” value worked out at 4%. The value for `Nc1ncc(-c2ccc3nccc(-c4ccncc4)c3c2)cc1S(=O)(=O)N1CCOCC1` [GSK1627798] was 0%; that for `Cc1cccc(NC(=O)Nc2ccc(Oc3ncnc4ccn(C)c34)cc2)c1` was 0%.

Turning to `CN1CCN(Cc2cccc(-c3ccc4c(Nc5ccc(Oc6ccccc6)cc5)ccnc4c3)c2)CC1` [GW578342], the “%Inh” value is 0%.
